Measured values published in PubChem BioAssay AID1159580 (chemical genetic matrix, 2015).
Among all 5,500 compounds or so, about 2,000 (36%) were called active. Inconclusive results (about 18%) are left out. No stated cut-off is given here; in the data, active means normalized growth mostly below about 0.91 (no sharp cut-off); inconclusive means no clear call, values can overlap the other calls; inactive means mostly above about 0.92. This is one part of the list.

Experiment: chemical genetic growth profiling, strain panel (AID 1159580);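 further: tested at 20 µM; growth read once vehicle control cultures reached saturation at 30 °C; 1 = growth at the plate median or of vehicle wells; lower values mean less growth of the strain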
Conditions: growth OD

Measured: normalized growth

CC1=NN(c2ccccc2)C(=O)C1
active: S. cerevisiae deletion strains, locus YLR418C, strain cdc73, active compounds read low 0.78 | S. cerevisiae deletion strains, locus YNL307C, strain MCK1, active compounds read low 0.796
inactive: S. cerevisiae deletion strains, locus YJR075W, strain HOC1, active compounds read low 0.979 | S. cerevisiae deletion strains, locus YKL009W, strain mrt4, active compounds read low 0.991 | S. cerevisiae deletion strains, locus YKL068W, active compounds read low 0.98 | S. cerevisiae deletion strains, locus YKL085W, strain MDH1 (second series), active compounds read low 0.963 | S. cerevisiae deletion strains, locus YKL085W, strain MDH1, active compounds read low 0.963 | S. cerevisiae deletion strains, locus YKL160W, strain elf1, active compounds read low 0.951 | S. cerevisiae deletion strains, locus YKL190W, strain CNB1, active compounds read low 0.994 | S. cerevisiae deletion strains, locus YKR001C, strain vps1, active compounds read low 0.961 | S. cerevisiae deletion strains, locus YKR026C, strain gcn3, active compounds read low 0.994 | S. cerevisiae deletion strains, locus YKR091W, strain srl3, active compounds read low 0.986 | S. cerevisiae deletion strains, locus YLL001W, strain dnm1, active compounds read low 0.951 | S. cerevisiae deletion strains, locus YLL026W, active compounds read low 0.984 | S. cerevisiae deletion strains, locus YLL041C, strain sdh2, active compounds read low 0.99 | S. cerevisiae deletion strains, locus YLR027C, strain aat2, active compounds read low 0.994 | S. cerevisiae deletion strains, locus YLR039C, strain RIC1, active compounds read low 0.782 | S. cerevisiae deletion strains, locus YLR058C, strain SHM2, active compounds read low 0.965 | S. cerevisiae deletion strains, locus YLR102C, strain apc9, active compounds read low 1 | S. cerevisiae deletion strains, locus YLR221C, strain rsa3, active compounds read low 0.961 | S. cerevisiae deletion strains, locus YLR258W, strain gsy2, active compounds read low 0.957 | S. cerevisiae deletion strains, locus YLR262C, strain YPT6 (second series), active compounds read low 0.915 | S. cerevisiae deletion strains, locus YLR262C, strain YPT6, active compounds read low 0.725 | S. cerevisiae deletion strains, locus YLR268W, strain sec22, active compounds read low 0.908 | S. cerevisiae deletion strains, locus YLR320W, strain mms22, active compounds read low 0.962 | S. cerevisiae deletion strains, locus YLR330W, strain CHS5, active compounds read low 0.988 | S. cerevisiae deletion strains, locus YLR342W, strain FKS1 (second series), active compounds read low 0.832 | S. cerevisiae deletion strains, locus YLR342W, strain FKS1, active compounds read low 0.987 | S. cerevisiae deletion strains, locus YLR357W, strain rsc2, active compounds read low 1 | S. cerevisiae deletion strains, locus YLR370C, strain arc18, active compounds read low 0.987 | S. cerevisiae deletion strains, locus YLR371W, strain rom2, active compounds read low 0.913 | S. cerevisiae deletion strains, locus YLR384C, strain iki3, active compounds read low 0.982 | S. cerevisiae deletion strains, locus YML016C, strain PPZ1, active compounds read low 0.979 | S. cerevisiae deletion strains, locus YML032C, strain rad52, active compounds read low 0.922 | S. cerevisiae deletion strains, locus YML120C, strain ndi1, active compounds read low 0.974 | S. cerevisiae deletion strains, locus YML124C, strain tub3, active compounds read low 0.984 | S. cerevisiae deletion strains, locus YMR058W, strain fet3, active compounds read low 0.922 | S. cerevisiae deletion strains, locus YMR078C, strain ctf18, active compounds read low 0.969 | S. cerevisiae deletion strains, locus YMR125W, strain sto1, active compounds read low 0.998 | S. cerevisiae deletion strains, locus YMR129W, active compounds read low 0.996 | S. cerevisiae deletion strains, locus YMR205C, strain PFK2, active compounds read low 0.958 | S. cerevisiae deletion strains, locus YMR223W, strain ubp8, active compounds read low 0.925 | S. cerevisiae deletion strains, locus YMR231W, strain pep5, active compounds read low 0.984 | S. cerevisiae deletion strains, locus YMR263W, strain SAP30, active compounds read low 0.97 | S. cerevisiae deletion strains, locus YMR307W, strain GAS1, active compounds read low 0.7 | S. cerevisiae deletion strains, locus YNL067W, strain RPL9B, active compounds read low 0.992 | S. cerevisiae deletion strains, locus YNL071W, strain lat1, active compounds read low 0.922 | S. cerevisiae deletion strains, locus YNL128W, strain TEP1, active compounds read low 0.969 | S. cerevisiae deletion strains, locus YNL209W, strain ssb2, active compounds read low 0.993 | S. cerevisiae deletion strains, locus YNL233W, strain BNI4, active compounds read low 0.993 | S. cerevisiae deletion strains, locus YNL248C, strain rpa49, active compounds read low 0.973 | S. cerevisiae deletion strains, locus YNL250W, strain rad50, active compounds read low 0.957 | S. cerevisiae deletion strains, locus YNL271C, strain bni1, active compounds read low 0.925 | S. cerevisiae deletion strains, locus YNL298W, strain CLA4, active compounds read low 0.951 | S. cerevisiae deletion strains, locus YNL322C, strain KRE1 (second series), active compounds read low 0.977 | S. cerevisiae deletion strains, locus YNL322C, strain KRE1, active compounds read low 0.985 | S. cerevisiae deletion strains, locus YNR049C, strain mso1, active compounds read low 0.992 | S. cerevisiae deletion strains, locus YNR052C, strain pop2, active compounds read low 0.942 | S. cerevisiae deletion strains, locus YOL006C, strain TOP1, active compounds read low 0.997 | S. cerevisiae deletion strains, locus YOL012C, strain htz1 0.753 | S. cerevisiae deletion strains, locus YOL147C, strain pex11, active compounds read low 0.979 | S. cerevisiae deletion strains, locus YOR001W, strain rrp6, active compounds read low 0.972 | S. cerevisiae deletion strains, locus YOR061W, strain CKA2, active compounds read low 0.98 | S. cerevisiae deletion strains, locus YOR069W, strain VPS5, active compounds read low 0.982 | S. cerevisiae deletion strains, locus YOR070C, strain gyp1, active compounds read low 0.995 | S. cerevisiae deletion strains, locus YOR080W, strain dia2, active compounds read low 0.97 | S. cerevisiae deletion strains, locus YOR083W, strain WHI5, active compounds read low 0.939 | S. cerevisiae deletion strains, locus YOR106W, strain vam3, active compounds read low 0.959 | S. cerevisiae deletion strains, locus YOR136W, strain idh2, active compounds read low 0.966 | S. cerevisiae deletion strains, locus YOR144C, strain elg1, active compounds read low 0.988 | S. cerevisiae deletion strains, locus YOR184W, strain ser1, active compounds read low 0.927 | S. cerevisiae deletion strains, locus YOR265W, strain rbl2, active compounds read low 0.988 | S. cerevisiae deletion strains, locus YOR270C, strain vph1, active compounds read low 1.03 | S. cerevisiae deletion strains, locus YOR290C, strain snf2, active compounds read low 0.938 | S. cerevisiae deletion strains, locus YOR316C, strain cot1, active compounds read low 0.984 | S. cerevisiae deletion strains, locus YPL051W, strain arl3, active compounds read low 0.954 | S. cerevisiae deletion strains, locus YPL078C, strain atp4, active compounds read low 0.971 | S. cerevisiae deletion strains, locus YPL106C, strain sse1, active compounds read low 1.01 | S. cerevisiae deletion strains, locus YPL240C, strain hsp82, active compounds read low 0.987 | S. cerevisiae deletion strains, locus YPL241C, strain CIN2, active compounds read low 0.986 | S. cerevisiae deletion strains, locus YPR119W, strain clb2, active compounds read low 0.987 | S. cerevisiae deletion strains, locus YPR141C, strain kar3, active compounds read low 0.947 | S. cerevisiae deletion strains, locus YPR163C, strain tif3, active compounds read low 0.968 | S. cerevisiae deletion strains, locus YPR167C, strain met16, active compounds read low 0.969 | S. cerevisiae deletion strains, strain wtn01, active compounds read low 0.928 | S. cerevisiae strains, strain wild type, active compounds read low 0.98
